# Experimental data from PubChem BioAssay (NCATS).
# Results filed as inconclusive are left out. Calls of active or inactive are those of the source. Calls come from the whole dose curve; as a rule, active = well fitted curve in the direction sought with a large enough effect; inconclusive = small, poorly fitted or top-dose-only effect, or another doubt; inactive = no such curve, though single readings can be large; an effect the other way counts as inactive or inconclusive.
# Test: qHTS of pediatric cancer cell lines to identify multiple opportunities for drug repurposing: Primary screen for SK-N-MC cells (AID 1347093);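 for activity change, negative = cytotoxic: plate controls were DMSO neutral control for no effect and bortezomib for full effect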
# Settings: SK-N-MC viability, CellTiter-Glo luminescence, 48 h; series mostly up to 46 µM; activity change, negative = cytotoxic: at the top concentration
# Method in brief: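 Metabolically active cells were quantified by ATP-dependent luminescence (CellTiter-Glo, 15 min at room temperature) following 48 h treatment. Cells had been plated at 500-1,000 per well and settled for 5 h beforehand.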
# Potency is the fitted concentration of half-maximal effect.
Structure (SMILES),"activity change, negative = cytotoxic",Potency
COC(=O)[C@@H]1CC2=CC(=O)CC[C@]2(C)[C@@]23O[C@@H]2C[C@@]2(C)[C@H](CC[C@@]24CCC(=O)O4)[C@@H]13,-4.98% (inactive),–
CN[C@H](CC(C)C)C(=O)N[C@H]1C(=O)N[C@@H](CC(N)=O)C(=O)N[C@@H]2C(=O)N[C@H]3C(=O)N[C@H](C(=O)N[C@H](C(=O)O)c4cc(O)cc(O)c4-c4cc3ccc4O)[C@H](O)c3ccc(c(Cl)c3)Oc3cc2cc(c3O[C@@H]2O[C@H](CO)[C@@H](O)[C@H](O)[C@@H]2O[C@H]2C[C@](C)(N)[C@H](O)[C@H](C)O2)Oc2ccc(cc2Cl)[C@H]1O,-12.5% (inactive),–
CNC(=O)Nc1ccc(-c2nc(N3CC4CCC(C3)O4)c3cnn(C4CCC5(CC4)OCCO5)c3n2)cc1,–,2.6 nM (active)
CN[C@H]1[C@@H](O)[C@@H]2O[C@@H]3O[C@H](C)CC(=O)[C@]3(O)O[C@@H]2[C@@H](NC)[C@H]1O,–,166 nM (active)
O=c1[nH]c(=O)n([C@H]2C[C@@H](O)[C@@H](CO)O2)cc1C=CBr,-24.6% (inactive),–
C=Cc1c(C)c2cc3nc(cc4[nH]c(cc5nc(cc1[nH]2)C(C)=C5CCC(=O)O)c(CCC(=O)OC)c4C)[C@@]1(C)C3=CC=C(C(=O)OC)[C@H]1C(=O)OC,–,59 nM (active)
CCCCC(=O)O[C@]1(C(=O)CO)[C@@H](C)C[C@H]2[C@@H]3CCC4=CC(=O)C=C[C@]4(C)[C@@]3(F)[C@@H](O)C[C@@]21C,33.6% (inactive),–
C=CC(=O)N1CCc2ccc(-n3c(=O)ccc4cnc5ccc(-c6cnn(C)c6)cc5c43)cc21,–,1480 nM (active)
CCNC(=O)Nc1ccc(-c2nc3c(c(N4CCOC[C@H]4C)n2)CCN(C2COC2)C3)cc1,–,209 nM (active)
CC1(C)O[C@@H]2C[C@H]3[C@@H]4CCC5=CC(=O)C=C[C@]5(C)[C@@H]4[C@@H](O)C[C@]3(C)[C@]2(C(=O)CO)O1,–,29600 nM (active)
C[C@@H]1[C@H](C)CC[C@]2(C(=O)O)CC[C@]3(C)C(=CC[C@@H]4[C@@]5(C)C[C@@H](O)[C@H](O)[C@@](C)(CO)[C@H]5CC[C@]43C)[C@@H]12,40.3% (inactive),–

# Test: qHTS of pediatric cancer cell lines to identify multiple opportunities for drug repurposing: Primary screen for BT-37 cells (AID 1347094);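 for activity change, negative = cytotoxic: plate controls were DMSO for no effect and bortezomib for full effect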
# Settings: BT-37 viability, CellTiter-Glo luminescence, 48 h; series mostly up to 57.3 µM; activity change, negative = cytotoxic: at the top concentration
# Method in brief: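 ATP-based luminescence (CellTiter-Glo) quantifies viability after a 48-hour exposure. Compounds are dosed across 8 or 11 final concentrations; DMSO and 2.3 µM bortezomib serve as controls.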
Structure (SMILES),"activity change, negative = cytotoxic",Potency
CON=C(C(=O)N[C@@H]1C(=O)N2C(C(=O)O)=C(Cn3ccc(=N)n3CCO)CS[C@H]12)c1csc(N)n1,-4.58% (inactive),–
C=CC[C@@H]1C=C(C)C[C@H](C)C[C@H](OC)[C@H]2O[C@@](O)(C(=O)C(=O)N3CCCC[C@H]3C(=O)O[C@H](C(C)=C[C@@H]3CC[C@H](O)[C@H](OC)C3)[C@@H](C)[C@@H](O)CC1=O)[C@@H](C)C[C@@H]2OC,–,1720 nM (active)
COc1ccc(Nc2cc(-c3cnc(N)nc3)nc(N3CCOCC3)n2)cn1,–,13700 nM (active)
C[N+]1(C)[C@@H]2C[C@@H](OC(=O)C(O)(c3cccs3)c3cccs3)C[C@H]1[C@@H]1O[C@@H]12,8.47% (inactive),–
CC(=O)N[C@H]1[C@@H]([C@H](O)[C@H](O)CO)OC(C(=O)O)=C[C@@H]1N=C(N)N,16.6% (inactive),–
C=C1C[C@@]2(O)O[C@@]3(C[C@H]2C(C)C)[C@H](C)CC[C@H]13,-4.01% (inactive),–
Cc1ccc2nc(NCCN)c3ncc(C)n3c2c1,–,24300 nM (active)
O=C(O)C=Cc1ccc(Cn2ccnc2)cc1,13.4% (inactive),–
OCc1ccccc1O[C@@H]1O[C@H](CO)[C@H](O)[C@H](O)[C@H]1O,12.4% (inactive),–
COC(=O)[C@@H]1CC2=CC(=O)CC[C@]2(C)[C@@]23O[C@@H]2C[C@@]2(C)[C@H](CC[C@@]24CCC(=O)O4)[C@@H]13,10.2% (inactive),–
CN[C@H](CC(C)C)C(=O)N[C@H]1C(=O)N[C@@H](CC(N)=O)C(=O)N[C@@H]2C(=O)N[C@H]3C(=O)N[C@H](C(=O)N[C@H](C(=O)O)c4cc(O)cc(O)c4-c4cc3ccc4O)[C@H](O)c3ccc(c(Cl)c3)Oc3cc2cc(c3O[C@@H]2O[C@H](CO)[C@@H](O)[C@H](O)[C@@H]2O[C@H]2C[C@](C)(N)[C@H](O)[C@H](C)O2)Oc2ccc(cc2Cl)[C@H]1O,5.29% (inactive),–
Cc1ccccc1C(=O)Nc1ccc(C(=O)N2CCCC(O)c3cc(Cl)ccc32)c(C)c1 (stereo not given),-14.3% (inactive),–
CNC(=O)Nc1ccc(-c2nc(N3CC4CCC(C3)O4)c3cnn(C4CCC5(CC4)OCCO5)c3n2)cc1,–,30.6 nM (active)
CN[C@H]1[C@@H](O)[C@@H]2O[C@@H]3O[C@H](C)CC(=O)[C@]3(O)O[C@@H]2[C@@H](NC)[C@H]1O,–,9680 nM (active)
